CYP2C9 act: CYP2C9 (human) activation | AID 1024 | 96,000 tested, 1.4% active | recombinant CYP2C9, luciferin-H conversion, luminescence; stronger effect = higher value; factor 1 = untreated enzyme, 0 = blocked | P11712 | activation factor at 5 µM;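 active = activation factor of 2 or more for CYP2C9 at a 5 µM dose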;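 also: 0 = sulfaphenazole-blocked wells and 1 = vehicle-only wells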
Cav32 inh: blocks human Cav3.2 T-type calcium channel. 100,000 tested, 4% active. B-score at 10 µM. AID 449739. Cav3.2-expressing cells, Fluo-4 calcium fluorescence FDSS; stronger effect = lower value;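 active = single-dose well whose peak fluorescence ratio is a statistical outlier from its plate by either plate-standardised score or position-corrected B-score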
CYP2C19 inhib: inhibitors of human CYP2C19; P33261; CYP2C19 Supersomes, luciferin-H EGE luminescence, 30 min; inhibition, % at 5 µM; 96,000 tested, 21% active; AID 778;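 active = CYP2C19 inhibition above a set limit at 5 µM in the primary screen, cut at about 50% in these data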;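 also: plate controls were negative control wells for no effect and 2.5 mM tranylcypromine positive control for full effect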
Target sequence (P33261 whole entry, looked up): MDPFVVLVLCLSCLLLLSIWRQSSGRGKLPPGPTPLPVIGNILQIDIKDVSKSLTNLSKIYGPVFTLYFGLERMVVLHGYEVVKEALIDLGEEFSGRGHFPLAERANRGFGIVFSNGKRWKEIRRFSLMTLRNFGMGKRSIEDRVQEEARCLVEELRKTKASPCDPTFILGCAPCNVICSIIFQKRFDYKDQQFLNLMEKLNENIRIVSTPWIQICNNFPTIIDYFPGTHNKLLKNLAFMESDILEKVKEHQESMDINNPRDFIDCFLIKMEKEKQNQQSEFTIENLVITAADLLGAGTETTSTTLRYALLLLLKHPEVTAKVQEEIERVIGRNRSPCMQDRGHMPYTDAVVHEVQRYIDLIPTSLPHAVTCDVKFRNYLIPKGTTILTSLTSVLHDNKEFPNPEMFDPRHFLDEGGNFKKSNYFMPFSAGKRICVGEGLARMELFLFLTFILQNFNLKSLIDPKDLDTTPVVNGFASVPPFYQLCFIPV
CYP2C19 act: cytochrome P450 2C19 (human) activation; P33261; 96,000 tested, under 10 active; recombinant CYP2C19, luciferin-H EGE luminescence; stronger effect = higher value; 0 = fully inhibited enzyme, 1 = untreated enzyme; activation factor at 5 µM; AID 1025;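 active = activation factor of at least 2 at 5 µM in the primary screen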;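 also: 0 = wells with 2.5 mM tranylcypromine and 1 = vehicle-only wells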
CYP2C9 inhib: inhibitors of human CYP2C9; 96,000 tested, 20% active; CYP2C9 Supersomes, luciferin-H conversion, luminescence; inhibition, % at 5 µM;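 active = blocking of liver enzyme CYP2C9 beyond about 50% at 5 µM, limit read from the data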
* hit, by the source's call; nt = no result given. A selection: hits, their analogues and other compounds. The true share with any hit is near 27%.

SMILES	CYP2C9 act	Cav32 inh	CYP2C19 inhib	CYP2C19 act	CYP2C9 inhib
O=C(CN1CCCCC1)Nc1ccc(NC(=O)c2ccc(Cl)cc2)cc1Cl	0.8	-0.077	18	0.8	16
Cc1ccccc1-c1nc2ccccc2c(=O)n1C1CCS(=O)(=O)C1 (stereo not given)	1	0.34	88*	0.1	3
CCC(C)N1CCCCC1C(=O)Nc1c(C)cc(C)cc1C (stereo not given)	nt	0.74	nt	nt	nt
CCS(=O)(=O)N1Cc2ccccc2CC1C(=O)OCC(=O)Nc1ccc(SC(F)F)cc1 (stereo not given)	0.1	-1.9	78*	0.2	93*
CC(C)CC(=O)N1CCN(Cc2ccc3c(c2)OCO3)CC1	1	0.036	17	0.8	-1
c1ccc2[nH]c(CSc3nccs3)nc2c1	nt	0.56	nt	nt	nt
O=C1CN(C(=O)c2ccccc2)c2ccccc2N1	0.9	1.1	18	0.8	15
O=C(Nc1ccc(Cn2cccn2)cc1)c1ccc(COc2cccc(Br)c2)cc1	0.2	-4.7*	57*	0.4	83*
COC(=O)c1ccc(Oc2nc(Nc3ccccc3)nc(N(C)C)n2)cc1	0.5	-0.41	36	0.6	52*
O=C(CCCCCn1c(=S)[nH]c2cc3c(cc2c1=O)OCO3)N1CCN(C2CCCCC2)CC1	0.2	nt	30	0.7	81*
CCOc1ccc(NC(=O)CN2CCN(CC(=O)Nc3ccc(Cl)c(C(F)(F)F)c3)CC2)cc1	0.7	-6.2*	23	0.8	32
CCn1cc(C(=O)N2CCc3ccccc32)c(=O)c2cc(S(=O)(=O)N3CCOCC3)ccc21	0.8	nt	8	0.9	16
O=C(NCCCN1CCOCC1)c1cc(-c2ccc(O)cc2)on1	2.2*	0.49	-8	1.1	-121
Oc1ccc(-c2n[nH]c(=S)n2Cc2ccco2)cc1	0.3	1.5	31	0.7	68*
CC(=O)Nc1cc(C(F)(F)F)ccc1Oc1cccc(Br)c1	0.4	-1.7	98*	0	58*
COc1cccc(-c2nc(-c3ccccn3)no2)c1	0.6	0.15	75*	0.2	39
O=C(Cc1ccccc1)NCc1ccc2c(c1)OCO2	0.5	-2.7	95*	0.1	54*
CC1(C)Cc2ccccc2-c2nnc(-c3ccccn3)n21	0.9	1.2	-13	1.1	14
c1ccc(-c2ccc(-c3cn4c(n3)CCC4)cc2)cc1	1	-0.088	10	0.9	-4
CCCCCCOC(=O)C(C#N)c1nc2ccccc2nc1N1CCOCC1 (stereo not given)	0.8	-3.5	19	0.8	25
CC(C)(C)C(=O)Nc1ccc(C(=O)N/N=C/c2ccccc2OC(=O)c2ccccc2)cc1	0.6	-0.83	64*	0.4	37
COc1ccc(COC(=O)c2ccc(N3CCCC3=O)cc2)cc1F	0.4	-1.2	45	0.5	61*
CCCCn1nc(NC(=O)c2cccs2)c2cc3ccccc3nc21	0.5	-4*	15	0.9	46
COc1ccc(-n2c(=S)[nH]c3cc(C(=O)NCCCN4CCCC4=O)ccc3c2=O)c(OC)c1	1	-0.011	-7	1.1	0
Cc1cc(-c2cc(-c3ccccc3)on2)nc(NC2CCCC2)n1	nt	0.44	nt	nt	nt
SMILES	CYP2C9 act	Cav32 inh	CYP2C19 inhib	CYP2C19 act	CYP2C9 inhib
Cc1nnc(NC(=O)CSc2nnc(Cc3ccccc3)n2Cc2ccccc2)s1	0.7	-0.0099	5	1	26
COc1ccc(C(=O)NC(=S)NC(C)(C)C)cc1Br	1	-0.3	11	0.9	2
CCCCC(=O)Nc1ccc(Br)cn1	0.9	0.27	57*	0.4	12
O=C(Nc1cc(C(F)(F)F)ccc1N1CCCC1)c1cccnc1	0.6	-0.068	43	0.6	43
Brc1cccc(-c2nnc3sc(CNC4CCCC4)cn23)c1	0.9	1.3	18	0.8	12
CCC(=O)NC(=S)N1CCN(c2ccc([N+](=O)[O-])cc2Cl)CC1	1	0.86	68*	0.3	-4
COc1nc(OC)nc(N2CCC(C(=O)NCc3cccs3)CC2)n1	1.4	nt	24	0.8	-45
CCN(CC)c1nc2ccccc2nc1C(C#N)C(=O)NCCc1ccccc1 (stereo not given)	0.5	-3.7	13	0.9	54*
CC(=O)Nc1cccc(-c2nnc(SCC(=O)N3CCCCC3)n2C)c1	nt	-0.0079	nt	nt	nt
